The source made the active and inactive calls.
How the values were obtained:
[1] = system: Plasmodium falciparum Sir2 (PF13_0152, Sir2A); test: pfSir2 binders on small-molecule microarrays, primary screen, biochemical, small-molecule microarray, 635 nm fluorescence (AID 1098); conditions: small-molecule microarray binding, fluorescence 635 nm; higher = more signal;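 note: score merges spot fluorescence intensity with its signal-to-noise ratio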
[2] = small-molecule microarray binders of probe aDKK1, primary screen, biochemical, biotinylated probe, 635/667 nm fluorescence (AID 1099); conditions: higher = more signal;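 note: score merges 667nm spot fluorescence with signal to noise across triplicate slides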
[3] = small-molecule microarray binders of probe aCHRDL2, primary screen, biochemical, biotinylated probe, 635/667 nm fluorescence (AID 1100); conditions: higher = more signal
[4] = splicing luciferase reporter signal modulators, primary screen, spliceosome inhibition project, cell-based, HEK293, splice +/- reporter (AID 1101); conditions: luminescence, 24 h, higher = more signal, called active from +8 up or from −8 down;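 note: HEK293 cells carrying a splicing-competent luciferase reporter gene; test concentration not given here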
[5] = molecular target: Fibroblast growth factor 10 (Homo sapiens) (UniProt O15520); test: FGF10 binders on small-molecule microarrays, primary screen, biochemical, small-molecule microarray, 635 nm fluorescence (AID 1102); conditions: FGF10 binding, fluorescence 635 nm, higher = more signal
Sequence of Fibroblast growth factor 10 (Homo sapiens) (O15520 whole entry, looked up): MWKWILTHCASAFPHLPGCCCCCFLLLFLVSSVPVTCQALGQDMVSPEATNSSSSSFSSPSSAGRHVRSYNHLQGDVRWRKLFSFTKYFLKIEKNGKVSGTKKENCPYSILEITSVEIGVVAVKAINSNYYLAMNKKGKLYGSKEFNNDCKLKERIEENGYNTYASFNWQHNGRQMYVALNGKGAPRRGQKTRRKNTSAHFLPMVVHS

[6] = system: glycogen synthase kinase-3 (GSK3A per assay name; protocol says GSK3B); test: GSK3 binders on small-molecule microarrays, primary screen, biochemical, small-molecule microarray, 635 nm fluorescence, GSK3A (AID 1103); conditions: small-molecule microarray binding, fluorescence 635 nm; higher = more signal; note: the record names both GSK3A and GSK3B
[7] = molecular target: Epidermal growth factor receptor (Homo sapiens) (UniProt P00533); test: EGFR binders on small-molecule microarrays, primary screen, biochemical, small-molecule microarray, 635 nm fluorescence (AID 1104); conditions: EGFR binding, higher = more signal;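 note: score merges 667 nm emission intensity with spot signal to noise over triplicate slides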
Sequence of Epidermal growth factor receptor (Homo sapiens) (P00533 whole entry, looked up): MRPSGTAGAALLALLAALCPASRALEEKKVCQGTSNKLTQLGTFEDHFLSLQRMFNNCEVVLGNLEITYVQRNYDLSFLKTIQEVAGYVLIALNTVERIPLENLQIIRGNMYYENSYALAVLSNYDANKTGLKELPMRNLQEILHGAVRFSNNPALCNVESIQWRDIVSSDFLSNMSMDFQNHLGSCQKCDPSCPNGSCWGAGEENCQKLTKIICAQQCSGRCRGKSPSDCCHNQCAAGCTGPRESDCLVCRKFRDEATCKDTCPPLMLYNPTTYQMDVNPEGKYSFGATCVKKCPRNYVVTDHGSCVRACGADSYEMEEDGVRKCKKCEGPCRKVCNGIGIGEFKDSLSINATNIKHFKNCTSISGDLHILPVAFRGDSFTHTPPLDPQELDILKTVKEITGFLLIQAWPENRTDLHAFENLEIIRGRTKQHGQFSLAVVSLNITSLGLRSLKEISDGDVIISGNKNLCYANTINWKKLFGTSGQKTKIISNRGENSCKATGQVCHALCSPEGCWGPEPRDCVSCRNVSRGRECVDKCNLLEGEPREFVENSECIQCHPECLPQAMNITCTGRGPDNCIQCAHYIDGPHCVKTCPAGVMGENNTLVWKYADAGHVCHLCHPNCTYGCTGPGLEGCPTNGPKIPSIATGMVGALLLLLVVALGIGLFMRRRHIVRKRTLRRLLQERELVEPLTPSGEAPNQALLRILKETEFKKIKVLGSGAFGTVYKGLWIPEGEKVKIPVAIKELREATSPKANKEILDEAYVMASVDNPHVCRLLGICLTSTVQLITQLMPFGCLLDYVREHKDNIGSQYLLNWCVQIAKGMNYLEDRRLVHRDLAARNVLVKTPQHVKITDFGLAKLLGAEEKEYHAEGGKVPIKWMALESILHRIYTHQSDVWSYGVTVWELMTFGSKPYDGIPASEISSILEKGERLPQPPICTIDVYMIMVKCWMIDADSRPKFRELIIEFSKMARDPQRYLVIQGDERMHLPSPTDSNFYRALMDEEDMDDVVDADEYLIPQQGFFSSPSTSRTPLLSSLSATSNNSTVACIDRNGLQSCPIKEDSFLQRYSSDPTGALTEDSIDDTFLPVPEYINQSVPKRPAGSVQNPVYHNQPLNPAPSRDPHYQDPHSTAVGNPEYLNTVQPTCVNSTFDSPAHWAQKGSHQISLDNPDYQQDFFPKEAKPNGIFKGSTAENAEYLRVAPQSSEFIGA

[8] = molecular target: Follistatin-related protein 3 (Homo sapiens) (UniProt O95633); test: FSTL3 binders on small-molecule microarrays, primary screen, biochemical, small-molecule microarray, 635 nm fluorescence (AID 1105); conditions: FSTL3 binding, higher = more signal;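 note: score merges emission near 667 nm and signal to noise per printed spot across three slides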
Sequence of Follistatin-related protein 3 (Homo sapiens) (O95633 whole entry, looked up): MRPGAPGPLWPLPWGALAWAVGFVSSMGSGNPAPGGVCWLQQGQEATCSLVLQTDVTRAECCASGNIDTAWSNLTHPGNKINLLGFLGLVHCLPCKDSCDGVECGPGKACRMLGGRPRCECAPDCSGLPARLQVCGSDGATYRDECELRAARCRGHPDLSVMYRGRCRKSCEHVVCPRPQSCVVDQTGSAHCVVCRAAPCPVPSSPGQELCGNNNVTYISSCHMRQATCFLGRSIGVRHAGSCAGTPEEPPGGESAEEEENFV

[9] = molecular target: Dickkopf-related protein 1 (Homo sapiens) (UniProt O94907); test: DKK1 binders on small-molecule microarrays, primary screen, biochemical, small-molecule microarray, 635 nm fluorescence scan (AID 1106); conditions: DKK1 binding, higher = more signal;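 note: score merges emission near 667 nm with signal to noise over three replicate slides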
Sequence of Dickkopf-related protein 1 (Homo sapiens) (O94907 whole entry, looked up): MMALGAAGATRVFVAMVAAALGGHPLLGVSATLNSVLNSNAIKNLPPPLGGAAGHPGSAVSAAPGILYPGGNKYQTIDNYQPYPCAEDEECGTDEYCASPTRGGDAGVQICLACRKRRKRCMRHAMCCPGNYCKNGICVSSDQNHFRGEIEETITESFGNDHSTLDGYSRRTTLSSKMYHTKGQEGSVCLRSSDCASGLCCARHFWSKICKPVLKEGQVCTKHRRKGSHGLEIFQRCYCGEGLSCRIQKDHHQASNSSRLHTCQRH

[10] = system: Inhibin beta A chain (activin A); test: INHBA (activin A) binders on microarrays, primary screen, biochemical, small-molecule microarray, 635 nm fluorescence scan (AID 1107); conditions: small-molecule microarray binding, higher = more signal;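 note: mouse activin A protein probed at 4.33 µg/mL on printed slides; score merges bound-protein fluorescence near 667 nm with spot signal-to-noise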
[11] = system: Human papillomavirus type 1a protein E7 (residues 44-93); test: HPV1a E7 fragment binders on microarrays, primary screen, biochemical, small-molecule microarray, residues 44-93, 635 nm fluorescence (AID 1108); conditions: small-molecule microarray binding, fluorescence 635 nm; higher = more signal;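 note: E7 fragment applied at 1 µg/mL in TBST for 1 h at 4 C; score combines spot fluorescence with its signal to noise ratio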
[12] = modulators of HCV replicon luciferase signal, primary screen, HCV replication inhibitor project, Huh7 cells, luciferase reporter (AID 1109); conditions: 48 h, higher = more signal;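 note: huh7 hepatoma cells harbouring a luciferase neomycin HCV replicon reporter; luciferase luminescence as measure of HCV replicon replication; test concentration not given here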
[13] = molecular target: Left-right determination factor 2 (Homo sapiens) (UniProt O00292); test: LEFTY2 binders on small-molecule microarrays, primary screen, biochemical, small-molecule microarray, 635 nm fluorescence scan (AID 1110); conditions: LEFTY2 binding, higher = more signal
Sequence of Left-right determination factor 2 (Homo sapiens) (O00292 whole entry, looked up): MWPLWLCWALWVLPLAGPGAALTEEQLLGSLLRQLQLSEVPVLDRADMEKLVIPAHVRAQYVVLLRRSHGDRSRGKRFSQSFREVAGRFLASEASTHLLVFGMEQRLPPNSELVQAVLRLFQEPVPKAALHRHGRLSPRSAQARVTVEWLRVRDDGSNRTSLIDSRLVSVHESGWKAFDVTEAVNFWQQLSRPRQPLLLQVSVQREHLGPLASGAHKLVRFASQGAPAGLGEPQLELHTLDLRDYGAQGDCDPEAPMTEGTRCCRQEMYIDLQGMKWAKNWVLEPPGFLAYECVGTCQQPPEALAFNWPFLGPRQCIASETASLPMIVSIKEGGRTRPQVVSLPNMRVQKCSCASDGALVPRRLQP

[14] = molecular target: Calmodulin-1 (Homo sapiens) (UniProt P0DP23); test: CALM1 binders on microarrays, EGTA buffer, profiling panel, biochemical, small-molecule microarray, Cy5-labelled CALM1 (AID 1111); conditions: Cy5-CALM1 binding fluorescence, higher = more signal;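 note: labelled calmodulin applied in Tris saline Tween buffer holding calcium plus EGTA and DTT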
[15] = molecular target: Calmodulin-1 (Homo sapiens) (UniProt P0DP23); test: calcium-bound CALM1 binders on microarrays, profiling panel, artefact control for SMM control-protein annotation, biochemical, small-molecule microarray, Cy5-labelled CALM1, plus calcium (AID 1112); conditions: Cy5-CALM1 binding fluorescence, higher = more signal;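 note: score merges spot fluorescence with signal to noise from triplicate slides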
[16] = small-molecule microarray binders of probe aWnt5a, primary screen, biochemical, biotinylated probe, 635/667 nm fluorescence (AID 1113); conditions: higher = more signal;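 note: score merges 667 nm fluorescence intensity with signal-to-noise per printed feature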
[17] = small-molecule microarray binders of probe aShh, primary screen, biochemical, biotinylated probe, 635/667 nm fluorescence (AID 1114); conditions: higher = more signal;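 note: probe is biotin-labelled aShh protein from a stem cell growth factor screen; measures binding of labelled protein to compounds printed on the slide; score merges feature fluorescence at 667 nm with signal-to-noise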
[18] = small-molecule microarray binders of probe aNog, primary screen, biochemical, biotinylated probe, 635/667 nm fluorescence (AID 1115); conditions: higher = more signal;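 note: probe is biotinylated aNog protein used at 0.15 µg/mL for 1 h at 4 C; z-score combines 667 nm fluorescence of each spot with its signal to noise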
[19] = molecular target: Torsin-1A-interacting protein 1 (Homo sapiens) (UniProt Q5JTV8); test: LAP1 binders from COS7 cell lysate, primary screen, small-molecule microarray, 635/667 nm fluorescence (AID 1116); conditions: COS7-hLAP1 lysate binding, 635 nm fluorescence, higher = more signal
Sequence of Torsin-1A-interacting protein 1 (Homo sapiens) (Q5JTV8 whole entry, looked up): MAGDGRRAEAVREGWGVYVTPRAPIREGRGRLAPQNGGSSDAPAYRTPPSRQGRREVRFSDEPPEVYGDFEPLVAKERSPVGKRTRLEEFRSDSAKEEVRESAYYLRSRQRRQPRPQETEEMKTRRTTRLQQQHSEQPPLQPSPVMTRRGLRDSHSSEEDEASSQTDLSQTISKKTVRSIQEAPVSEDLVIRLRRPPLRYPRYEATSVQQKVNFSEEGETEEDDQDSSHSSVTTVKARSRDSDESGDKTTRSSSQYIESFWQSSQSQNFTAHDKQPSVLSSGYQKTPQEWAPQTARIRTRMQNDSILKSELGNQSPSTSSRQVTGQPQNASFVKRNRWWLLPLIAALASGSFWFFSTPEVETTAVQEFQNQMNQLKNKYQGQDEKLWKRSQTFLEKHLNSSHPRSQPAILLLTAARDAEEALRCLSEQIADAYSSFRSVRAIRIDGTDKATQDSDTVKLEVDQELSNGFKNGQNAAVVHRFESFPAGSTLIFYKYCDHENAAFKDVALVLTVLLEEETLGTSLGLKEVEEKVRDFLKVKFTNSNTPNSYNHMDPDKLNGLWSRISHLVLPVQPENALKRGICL

[20] = molecular target: Alpha-bungarotoxin (Bungarus multicinctus) (UniProt P60615); test: alpha-bungarotoxin binders on microarray, profiling panel, artefact control for SMM control protein annotation, biochemical, small-molecule microarray, Alexa647 label, 635/667 nm fluorescence (AID 1117); conditions: alpha-BTX-A647 binding fluorescence, higher = more signal
Sequence of Alpha-bungarotoxin (Bungarus multicinctus) (P60615 whole entry, looked up): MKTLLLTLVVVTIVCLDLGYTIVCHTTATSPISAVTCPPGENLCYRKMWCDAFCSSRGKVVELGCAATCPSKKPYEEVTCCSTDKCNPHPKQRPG

| SMILES | composite z-score [1] | composite z-score [2] | composite z-score [3] | z-score [4] | composite z-score [5] | composite z-score [6] | composite z-score [7] | composite z-score [8] | composite z-score [9] | composite z-score [10] | composite z-score [11] | z-score [12] | composite z-score [13] | composite z-score [14] | composite z-score [15] | composite z-score [16] | composite z-score [17] | composite z-score [18] | composite z-score [19] | composite z-score [20] |
| --- | --- | --- | --- | --- | --- | --- | --- | --- | --- | --- | --- | --- | --- | --- | --- | --- | --- | --- | --- | --- |
| C=C(/C(=C/C[C@H](OC(C)=O)c1cccc(OCCO)c1)c1cc(C(=O)OC)ccc1OC)C(C)C | 0.86 | -0.0559 | 0.132 | -0.846 (inactive) | 0.306 | -0.116 | -0.805 | -0.948 | -0.316 | 0.576 | -0.0954 | -0.556 | -0.516 | -1 | -0.551 | -0.124 | -0.0337 | 0.209 | 0.19 | -1.33 |
| COc1c(C)cc(-c2cc3c(c(CCc4ccccc4)n2)[Si](C(C)C)(C(C)C)OC3)cc1C | -0.615 | 0.335 | 0.156 | -1.28 (inactive) | 0.513 | 0.723 | 0.927 | 0.567 | 0.162 | 0.474 | 0.804 | 0.336 | 0.474 | -0.354 | -0.381 | -0.152 | -0.131 | 0.162 | 0.0693 | -0.382 |
| O=C(NCc1ccccc1)[C@@H]1c2ccccc2C(=O)N(Cc2ccccc2Cl)[C@H]1c1ccc(CO)cc1 | 0.447 | 1 | 1.01 | -1.05 (inactive) | 0.814 | 1.32 | 0.183 | 1.42 | 0.909 | 0.791 | 1.05 | -0.267 | 0.671 | -0.23 | 0.0368 | 0.0297 | 0.123 | 0.522 | 1.21 | 1.67 |
| COCCOC(=O)N1C(=O)[C@@]2(c3cc(C#CCCO)ccc31)[C@H](c1ccccc1OCCO)N1[C@H](c3ccccc3)[C@H](c3ccccc3)OC(=O)[C@H]1[C@@H]2C(=O)NC[C@H](O)c1ccccc1 | 1.34 | 0.704 | 0.416 | -0.428 (inactive) | 1.16 | 1.22 | 0.2 | 1.35 | 0.74 | 0.274 | 0.722 | -1.53 | 0.449 | 1.11 | 0.678 | -0.0512 | 0.275 | 0.482 | 1.38 | 1.89 |
| C=CCN1C(=O)[C@@]2(O[C@@H](CCn3cc(CCO)nn3)[C@H]([Si](C)(C)c3ccc(OC)cc3)[C@H]2C)c2cc(N3C(=O)c4cccc5cccc3c45)ccc21 | 0.579 | 0.13 | -0.224 | -3.34 (inactive) | 0.466 | 0.308 | 0.234 | 0.688 | 0.315 | 0.58 | 0.51 | -5.22 | -0.165 | 1.37 | 0.258 | 0.0733 | -0.138 | 0.473 | 0.482 | 1.6 |
| C=CC[C@]1(C(=O)N(C)C)N=C(c2ccc(OCCCO)cc2)O[C@H]1c1ccccc1CN=[N+]=[N-] | 1.27 | 1.68 | 1.09 | -0.0363 (inactive) | 0.698 | 1.32 | 0.0528 | 0.513 | 0.328 | 1.43 | 0.923 | -2.44 | 0.447 | 2.17 | 1.17 | 0.0324 | -0.174 | 1.24 | 1.92 | 1.58 |
| COc1ccc([Si](C)(C)[C@H]2[C@H](CC(=O)N(CCO)Cc3ccccc3)O[C@@]3(C(=O)N(Cc4ccc(N5CCC5=O)cc4)c4ccccc43)[C@@H]2C)cc1 | 0.811 | 0.0433 | 0.4 | -0.439 (inactive) | -0.802 | -0.39 | -0.443 | -0.155 | 0.183 | 0.577 | -0.403 | -3.87 | 0.271 | 0.0311 | 0.705 | -0.187 | 0.0434 | -0.231 | 1.25 | 1.33 |
| C=C(C(=O)CC[C@H](OC(C)=O)c1ccc(CO)o1)C(C)C | 1.73 | -0.272 | -0.476 | -1.4 (inactive) | 0.0843 | 0.626 | -0.986 | -0.144 | 0.24 | 0.0011 | -0.559 | -1.52 | -0.586 | -0.579 | -0.758 | -0.096 | 0.0048 | -0.309 | 1.15 | -0.292 |
| O=C(O)[C@H]1C[C@H]2C(=O)NCC(=O)N2[C@H]1c1cccc(OCCO)c1 | 1.69 | 0.809 | 0.725 | -0.387 (inactive) | 0.082 | 0.444 | 0.0343 | 0.778 | 0.552 | 1.5 | 0.22 | 3.1 | -0.166 | 0.338 | 0.921 | 0.291 | 0.0118 | 0.906 | 1.51 | 1.81 |
| CC(C)C[C@@H]1NC(=O)[C@@H]2C[C@H](C(=O)NCCCCCNC(=O)CS)[C@H](c3cccc(OCCO)c3)N2C1=O | 1.68 | 0.588 | 0.619 | -1.15 (inactive) | 0.654 | 1.32 | 0.717 | 0.921 | 0.741 | 0.947 | 0.64 | 0.568 | 0.581 | 0.942 | 0.0355 | -0.0236 | 0.242 | 0.418 | 1.25 | 2.72 |
| O=C1c2ccccc2[C@@]2(Cc3ccccc3N(CC(F)(F)F)C2=O)[C@H](c2ccc(CO)cc2)N1Cc1ccccc1C(F)(F)F | -1.84 | 0.471 | 0.957 | -0.0373 (inactive) | -0.316 | -1.41 | -0.903 | -1.15 | -1.95 | 1.04 | -0.713 | 0.301 | -0.888 | -0.434 | 0.0123 | -0.104 | -0.0243 | 0.673 | -0.459 | -1.7 |
